# Only some compounds are listed: those with a hit (about 19% of all), similar ones and a draw of the others.
# DT40 TDP1 CPT: growth inhibition of DT40 Tdp1-/-;hTDP1 cells with camptothecin (screen for TDP1 inhibitors) | chicken DT40 Tdp1-/-;hTDP1 cells + 20 nM CPT, ATP luminescence, 48 h | Potency, µM (top dose mostly 46.2 µM), for the others: top-dose activity change, negative = growth inhibition, usual class: inhibitors | 420,000 tested, 12% active; also: potency is read from the fitted curve at half-maximal effect; nearly all actives have a fitted effect of over 55% in size
#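 Cell growth measured by CellTiter-Glo luminescence after a minimum 48 h, 37 C compound exposure with 20 nM CPT in Tdp1-knockout DT40 cells stably expressing hTDP1, seeded 400/well; qHTS titration format.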
# HT1080 IDH1KD tx: HT-1080 IDH1 knockdown cell toxicity (counter line) | AID 686971 | 360,000 tested, 2% active | HT-1080 IDH1 knockdown viability, ATP luminescence, 48 h | Potency, µM (titrated, usually from 46.1 µM), inactives show at the highest dose activity, negative = toxicity, most hits filed as cytotoxic;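 also: potency is read from the fitted curve at half-maximal effect; 0% = DMSO wells and -100% = cell-free medium wells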
#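 Luminescent ATP read-out (CellTiter-Glo, 10 min at room temperature) after 48 h compound exposure at 37 °C gave viability of IDH1-knockdown HT-1080 cells. Activity was normalised to DMSO and cell-free wells, then fitted as concentration-response curves.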
# IL1B secr inh: blocks inflammasome-driven IL-1 beta release; THP-1 LPS/ATP IL-1B secretion, AlphaLISA, 16 h; hits give low values; activity change, % at 57.5 µM; 360,000 tested, 4.7% active; in the data active = activity change below about -50%; inconclusive = mostly about -30% to -49%
#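 Secreted IL-1B measured by AlphaLISA bead assay after 16 h compound exposure of THP-1 cells; compounds (final up to 57.5 uM) added 1 h before LPS (250 ng/mL) and ATP (1.25 mM) stimulation; lower signal means less secretion.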
# HT1080-NT tox: kills 2HG-producing HT-1080-NT fibrosarcoma cells; HT-1080-NT fibrosarcoma viability, CellTiter-Glo ATP luminescence, 48 h; Potency, µM (top dose mostly 46.1 µM), inactives show top-dose activity, negative = less viability, most hits filed as cytotoxic; 360,000 tested, 1.6% active;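 also: NT is the 2HG producing partner of a matched IDH1 knockdown line; potency is read from the fitted curve at half-maximal effect; 0% = DMSO-treated cells and -100% = media-only wells without cells; nearly all actives have a fitted effect of over 55% in size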
#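 HT-1080-NT; 750 cells/well; 5% FBS RPMI; 48 h compound, 37 degrees C; CellTiter-Glo luminescence; curve fitting and curve-class assignment.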
# TDP1 cell noCPT: qHTS for Inhibitors of human tyrosyl-DNA phosphodiesterase 1 (TDP1): qHTS in cells in absence of CPT; Potency, µM (series often up to 46.2 µM), without a hit: top-dose activity change, negative = growth inhibition, usual class: inhibitors; AID 686978, 2013; DT40 Tdp1-/- hTDP1 cells, no CPT, ATP luminescence, 48 h; 420,000 tested, 15% active; also: potency is read from the fitted curve at half-maximal effect; nearly all actives have a fitted effect of over 55% in size
#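 Readout: luminescence from CellTiter-Glo after 30 min in the dark at RT. Cells: DT40 Tdp1-/- with stable hTDP1, 400/well. Exposure: compounds alone, ≥48 hr, 37 °C.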
# ELG1 DNA repair: blocks ELG1-dependent DNA repair in HEK293T cells. Potency, µM (highest dose often 46.1 µM), without a hit: at the top dose activity change, negative = inhibition, most hits filed as inhibitors. 330,000 tested, 2.3% active. HEK293T ELG1-luciferase reporter, luminescence, 16 h; DNA damage induced by 5-fluorouridine; also: potency is read from the fitted curve at half-maximal effect; nearly all actives have a fitted effect of over 55% in size
#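 Reporter activity after DNA damage by 5-fluorouridine is monitored. Compound-treated cells incubate 16 hr at 37 °C, then ONE-Glo is added for 30 min before luminescence reading.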
# * marks the source's active call; other numbers are inactive results; i = inactive; u = inconclusive; x = no result shown; [ ] = dose if it differs, or a comment. Unless noted, calls follow the shape of the dose curve; as a rule, active = well fitted curve in the direction sought with a large enough effect; inconclusive = small, poorly fitted or top-dose-only effect, or another doubt; inactive = no such curve, though single readings can be large; an effect the other way counts as inactive or inconclusive. Unless noted, % is scaled to controls: 0 for no effect and ±100 for the full control effect.
SMILES,DT40 TDP1 CPT,HT1080 IDH1KD tx,IL1B secr inh,HT1080-NT tox,TDP1 cell noCPT,ELG1 DNA repair
COc1ccc(-c2csc(NC(C)=O)n2)cc1OC,-30%,-3%,u,1%,-22%,u
Cc1cccc(-n2nnc(-c3nc(-c4cccs4)no3)c2N)c1C,-4%,x,x,x,6%,x
c1ccc2c(c1)ncn2Cc1nnc2sc(-c3ccc4c(c3)OCO4)nn12,u,-15%,34,-8%,15µM*,-16%
Cc1c(NC(=O)/C=C/c2cccs2)c(=O)n(-c2ccccc2)n1C,-1%,4%,-5,5%,-5%,-6%
Cc1nnc(SCC(=O)Nc2ccc3c(c2)OCO3)n(N)c1=O,2%,11%,-7,8%,-23%,-7%
COC(=O)c1ccc(N2CCN(C)CC2)c(NC(=O)COc2cccc(C)c2)c1,-23%,10%,18,6%,u,6%
CCCc1cc(=O)[nH]c(N/N=C/C=C\c2ccccc2)n1,1%,25%,-17,11%,u,-14%
CCCCn1c(-c2ccccc2)cnc1SCC(=O)NCCc1ccc(OC)c(OC)c1,23µM*,-27%,-77*,-19%,26µM*,u
CC1Nc2ncnc(N3CCN(c4ccccn4)CC3)c2N(Cc2ccccc2)C1=O (centres undefined),u,0%,-9,3%,u,-3%
CCN1C(=O)[C@H]2[C@@H](c3ccc(-c4ccc5c(c4)OCO5)c(OC)c3)N[C@@](Cc3ccccc3)(C(=O)OC)[C@H]2C1=O,u,-10%,-24,-10%,u,29%
Cc1ccccc1CN1C(=O)c2ccccc2Sc2ccc(C(=O)NCc3cccs3)cc21,23µM*,x,x,x,23µM*,x
CCN(CC)S(=O)(=O)c1ccc(/C=C/C(=O)OCC(=O)Nc2ccc(S(N)(=O)=O)cc2)cc1,5%,7%,2,0%,u,-1%
O=C(Cn1c(=O)nc(-c2ccccc2F)c2cc(Cl)ccc21)N1CCN(c2ccccc2F)CC1,-4%,x,x,x,-9%,x
O=C(N/N=C/c1c[nH]c2ccccc12)c1ccc2c(c1)OCCO2,u,21µM*,x,u,16µM*,u
CC1(C)OC(=O)C2=C(C[C@@H](CCc3ccccc3)O[C@@H]2c2ccc(F)cc2)O1,u,-6%,23,-6%,16µM*,x
CN(CC(=O)Nc1ccc(F)cc1)C(=O)c1cccc(S(=O)(=O)N2CCN(c3ccc(F)cc3)CC2)c1,15µM*,u,-16,-15%,13µM*,u
O=C(CCc1nc2ccccc2s1)N1CCOc2ccc(CN3CCc4sccc4C3)cc2C1,0%[9.04 µM],x,x,x,u,x
Cc1cc(N2CCN(C(=O)c3ccco3)CC2)n2ncc(-c3ccccc3)c2n1,23µM*,-29%,-10,-25%,16µM*,u
CN(C)Cc1ccccc1-c1nc(N(C)C)c2ccccc2n1,12µM*,x,x,x,u,x
Cc1ccccc1NC(=S)/C(=C(\[O-])c1ccc(C)c([N+](=O)[O-])c1)[n+]1ccccc1,u,12%,-1,u,u,0%
COc1cccc(N2CCN(S(=O)(=O)c3ccc4c(c3)oc(=O)n4C)CC2)c1,8%,17%,39,1%,10%,-8%
COc1ccc(-c2nc3scc(CCNS(=O)(=O)c4ccc(F)cc4C)n3n2)cc1,16µM*,x,x,x,16µM*,x
CCN1CCN(c2ccc(NC(=O)COc3ccc(Cl)cc3C)cc2)CC1,18µM*,12%,-11,-1%[9.24 µM],u,u
COc1ccc(NC(=O)C(=O)NCCC2CCCCN2S(=O)(=O)c2ccc(F)cc2)cc1 (centres undefined),21µM*,-57%,-7,u,10µM*,u
O=C1OC(/C(=C\Nc2cc(Cl)ccc2O)[N+](=O)[O-])c2ccccc21 (centres undefined),9%,u,-170*,u,u,u
SMILES,DT40 TDP1 CPT,HT1080 IDH1KD tx,IL1B secr inh,HT1080-NT tox,TDP1 cell noCPT,ELG1 DNA repair
Cc1cc(C[n+]2cc(Cl)ccc2N)c2ncccc2c1,-29%,-17%,-76*,-11%,u,u
O=C(Nc1ccccc1Cl)c1cc(S(=O)(=O)N2CCC3(CC2)OCCO3)ccc1F,u,-2%,-13,2%,u,x
CCCCN(C)Cc1c(O)ccc2c(=O)c(-c3ccccc3OC)coc12,u,9%,9,33%,-26%,7%
CCOc1ccc(-c2nc3c(c(SCC(=O)N4CCCCC4)n2)Cc2ccccc2O3)cc1,-22%,x,x,x,-10%,x
CCCCn1nnnc1C(c1ccccc1)N1CCN(c2ncccn2)CC1 (centres undefined),u,1%,-19,4%,21µM*,x
CCOc1ccc(-c2c(C)nn3c(C)c(C(=O)NCCc4ccc(Cl)cc4)cnc23)cc1OCC,15µM*,x,x,x,6.5µM*,x
CCOC(=O)C1(Cc2ccccc2)CCN(Cc2cccc3nccnc23)CC1,u,-3%,-64*,-11%,18µM*,u
COc1ccc(CNC(=O)CN(C(=O)CCC(=O)Nc2nccs2)c2ccc(C)cc2)cc1,-29%,-17%,27,-50%,u,-6%
Cc1ccc(O)c(NC(=O)CSc2n[nH]c(-c3ccccc3)n2)c1,u,-22%,88,-8%,16µM*,4%
CCOC(=O)NNC(=O)NCCCCCCNC(=O)NNC(=O)OCC,-8%,13%,0,-2%,-6%,8%
CCc1cccc2c(N=O)c(O)[nH]c12,-2%,-18%,-64*,0%,-17%,13%
O=C(CC1SC(=Nc2ccc(OC(F)F)cc2)N(CCN2CCOCC2)C1=O)Nc1ccccc1 (centres undefined),16µM*,-24%,-12,18%,u,-6%
CCOc1ccc(OCC)c(NC(=O)CN2CCN(c3cccc(C)c3C)CC2)c1,16µM*,3%,11,8%,23µM*,u
CCOc1ccc(NC(=O)Cc2c[nH]c3ccccc23)cc1,-3%,x,x,x,-15%,x
O=C(Nc1ccc(S(=O)(=O)N2CCOCC2)cc1)c1cccc(Br)c1,-2%,-18%,-8,-4%,-8%,10%
COc1ccc2c(CN(C)Cc3ccccc3)cc(=O)oc2c1,u,1%,-3,10%,u,x
CC(=O)Nc1ccccc1-c1nc(CNC(=O)c2ccc(-c3ccccc3F)cc2)c(C)o1,11%,x,x,x,-7%,x
CCCn1c(SCC(=O)Nc2sc(C)c(C)c2C#N)nnc1C(C)C,-21%,7%,-6,-1%,-28%,21µM*

# Source: PubChem BioAssay
